CHO-K1 Ca antag = nonselective inhibitor or artifact in parental CHO-K1 cells. ATP-induced calcium, Fluo-8 fluorescence. inhibition, % at 3 µM. actives 0.6% (n = 360,000). AID 602250;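 active means inhibition above a per-plate cutoff, the plate's mean sample inhibition plus 3 SD, cut at about 24% in these data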;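 further: 0% = DMSO plus EC80 ATP and 100% = DMSO alone without ATP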
M1 PAM parental = M1 PAM counterscreen hit in parental CHO-K1 cells; ATP EC20, Fluo-8 calcium fluorescence; 0% at ATP EC20, 100% at ATP max; activation, % at 3 µM; actives 0.02% (n = 360,000);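 active means activation above the run cutoff, the mean activation of all test compounds plus 3 SD, cut at about 40% in these data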;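 further: peak over basal fluorescence ratio in a 140 s read after ATP addition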
CHO-K1 Ca ag = nonselective activator or artifact in parental CHO-K1 cells; Fluo-8 calcium fluorescence; scaled to maximal ATP response, vehicle zero; activation, % at 3 µM; actives 0.48% (n = 360,000); AID 602248; in the data active means activation above about 15%;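 further: untransfected CHO-K1 host cells lacking M1 receptor as counterscreen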
CHRM1 PAM = positive allosteric modulators of human M1 muscarinic receptor; P11229; CHO-K1 hM1, Fluo-8 calcium fluorescence, ACh EC20; 0% = ACh EC20, 100% = maximal ACh; activation, % at 3 µM; actives 0.088% (n = 360,000); in the data active means activation above about 19%, passing the limit was not always enough
Target sequence (P11229 whole entry, looked up): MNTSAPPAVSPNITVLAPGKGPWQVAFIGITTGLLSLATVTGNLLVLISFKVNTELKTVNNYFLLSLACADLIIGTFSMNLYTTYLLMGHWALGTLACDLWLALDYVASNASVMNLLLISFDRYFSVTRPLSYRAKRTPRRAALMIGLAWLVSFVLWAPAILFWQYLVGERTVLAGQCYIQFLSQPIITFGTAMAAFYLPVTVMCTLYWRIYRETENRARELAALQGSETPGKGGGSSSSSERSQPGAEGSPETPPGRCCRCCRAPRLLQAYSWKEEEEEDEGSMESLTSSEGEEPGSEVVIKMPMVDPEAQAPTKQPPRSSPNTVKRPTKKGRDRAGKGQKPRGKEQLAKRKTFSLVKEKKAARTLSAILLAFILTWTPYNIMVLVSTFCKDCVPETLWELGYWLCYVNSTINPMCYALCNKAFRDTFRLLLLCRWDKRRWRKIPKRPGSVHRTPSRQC
CHRM1 agonist = agonists of human M1 muscarinic receptor; CHO-K1 hM1, Fluo-8 calcium fluorescence, agonist mode; 0% DMSO, 100% acetylcholine EC100; actives 0.33% (n = 360,000); P11229; activation, % at 3 µM;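 active means activation above the run's mean compound activation plus 3 SD, cut at about 16% in these data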;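 further: peak over basal fluorescence ratio within a 140 s kinetic read after compound addition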
CHRM1 antagonist = human CHRM1 antagonism; P11229; CHO-K1 hM1, Fluo-8 calcium fluorescence, ACh EC80 antagonist; inhibition, % at 3 µM; actives 1.3% (n = 360,000); AID 588852;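 active means percent inhibition above its own plate's cutoff, namely the mean of that plate's compound wells plus 3 SD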;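 further: peak over basal fluorescence ratio during 140 s after agonist addition; 0% = ACh EC80 plus DMSO and 100% = DMSO alone without agonist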
* = called active by the depositor. Shown are actives, neighbours in structure and some others; about 2.4% of the full set was active somewhere.

SMILES	CHO-K1 Ca antag	M1 PAM parental	CHO-K1 Ca ag	CHRM1 PAM	CHRM1 agonist	CHRM1 antagonist
CC(C)(C)C(=O)Nc1nc(-c2ccc3c(c2)OCO3)cs1	-1	-13	15*	3	1	5
CC(NS(=O)(=O)c1ccccc1)C(=O)Nc1ccc2c(c1)OCCO2 (stereo not drawn)	-4	8	0	9	-3	-6
C#CCOCCOCCOCCNc1nc(N2CCN(C(=O)Cn3cc(CC(C)O)nn3)CC2)nc(N2CCN(C(=O)[C@H](C)n3cc(CCC(=O)O)nn3)CC2)n1 (stereo partly drawn)	8	-3	8	7	-3	-6
CC1=CC(C)(C)NC(=S)N1CCO	-13	8	5	-6	0	6
N#CCCN(C(=O)COC(=O)c1ccc(CNS(=O)(=O)c2ccc(F)c(Cl)c2)cc1)c1ccc(F)cc1	1	11	6	-27	-13	79*
Cc1n[nH]c(=S)n1/N=C/c1ccc(OCc2ccc(Cl)cc2)cc1	25*	-8	0	1	-3	2
CC(C)(CNC(=O)C1c2ccccc2-c2ccccc21)N1CCOCC1	0	2	0	-7	-12	6
Fc1cccc(/C=N/Nc2cc(N3CCOCC3)ncn2)c1	-17	23	1	10	-4	-22
COc1ccc(NC(=O)c2cccc(N3C(=O)C4C5CCC(C5)C4C3=O)c2)cc1 (stereo not drawn)	0	-9	9	-12	1	23
COc1ccc(NC(=O)CN(C)C(=O)c2cccc(S(=O)(=O)N3CCN(Cc4ccccc4)CC3)c2)cc1	-4	10	4	7	-1	-7
Cc1cc2c(NC(=O)Nc3ccc(C(F)(F)F)cc3)cccc2nn1	32*	-26	5	-3	5	8
COc1cc(-c2noc(C)c2-c2ccc(N(C)C)nc2)cc(OC)c1OC	-8	13	32*	-12	34*	20
CCCCOc1ccc(CN2CCCCC2)cc1	-22	15	1	-31	-15	42*
O=C(CSc1ncccn1)c1ccccc1Br	27*	-6	0	7	0	-1
Cc1cc(C)c(C(=O)C(C)OC(=O)Cn2cnc3c2c(=O)n(C)c(=O)n3C)cc1C (stereo not drawn)	3	5	2	3	-2	-8
CCOc1ccc(-c2c(C(=O)N/N=C/c3cccs3)nnn2-c2nonc2N)cc1	3	17	3	3	11	3
O=C(Nc1ccc2c(c1)OCCO2)C(c1cc2ccccc2o1)N1CCN(C/C=C/c2ccccc2)CC1 (stereo not drawn)	-30	46*	2	-25	-3	36*
CCc1ccc(NC(=O)CN2CCc3ccccc3C2)cc1	24*	-7	0	4	-6	1
CC(=O)N1CCCc2cc(S(=O)(=O)N3CCCC(C(=O)N4CCN(c5cc(C)ccc5C)CC4)C3)ccc21 (stereo not drawn)	14	-9	14	-15	3	41*
O=C(O)c1ccc(/C=N/NC(=O)c2ccc(CN3c4cccc5cccc(c45)S3(=O)=O)cc2)cc1	-8	9	0	5	7	-12
CC1=C(C(=O)Nc2ccc(F)cc2)C(c2ccncc2)C2=C(CCCC2=O)N1 (stereo not drawn)	24*	-7	0	2	0	4
O=C(CSc1ccsc1[N+](=O)[O-])NC1CCCC1	26*	-14	-1	10	-8	1
CC(C)c1nnc(NC(=O)CCC(=O)NCc2ccc(F)cc2)s1	-1	2	0	4	-2	-6
CCN1C(=O)/C(=C/N2CC(C)CC(C)C2)SC1=S (stereo not drawn)	-7	16	0	3	-1	-2
CCOc1ccc2[nH]c3c(N4CCc5ccccc5C4)ncnc3c2c1	-5	7	2	21	0	-12
COC(=O)c1ccc2nccnc2c1	-10	23	0	-5	-1	12
CCN1C(=O)c2ccccc2S(=O)c2ccc(C(=O)N3CCOCC3)cc21 (stereo not drawn)	0	7	18*	-5	-7	7
